Cruzain noTriton – qHTS Assay for Promiscuous and Specific Inhibitors of Cruzain (without detergent) | 200,000 tested, 2.3% active | purified cruzain, Z-FR-AMC fluorescence, no detergent | Cruzipain (Trypanosoma cruzi), P25779 | Potency, µM, for the others: max response, negative = inhibition, hits mostly inhibitors;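 further: plate controls were enzyme without inhibitor for no effect and buffer without enzyme for full effect; nearly all actives have a fitted effect of over 40% in size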
Target sequence (P25779 123-467 limits assumed): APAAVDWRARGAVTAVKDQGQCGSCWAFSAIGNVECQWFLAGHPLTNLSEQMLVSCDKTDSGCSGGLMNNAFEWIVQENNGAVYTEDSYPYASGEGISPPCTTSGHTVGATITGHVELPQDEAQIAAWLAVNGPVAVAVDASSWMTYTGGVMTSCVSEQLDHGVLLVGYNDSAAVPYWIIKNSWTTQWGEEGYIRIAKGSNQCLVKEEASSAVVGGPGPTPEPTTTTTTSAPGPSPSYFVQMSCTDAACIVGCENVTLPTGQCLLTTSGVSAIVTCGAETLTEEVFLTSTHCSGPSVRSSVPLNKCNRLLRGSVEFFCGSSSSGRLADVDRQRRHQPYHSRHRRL
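Purified cruzain at 1.5 nM, pre-incubated 15 min with compound at room temperature in 100 mM sodium acetate pH 5.5, 5 mM DTT, 0.00005% Triton X-100. Reaction started with 2 uM Z-FR-AMC; AMC fluorescence increase over 60 s gives rate.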
Cruzain inh Det – qHTS Assay for Promiscuous and Specific Inhibitors of Cruzain (with detergent); Cruzipain (Trypanosoma cruzi), P25779; purified cruzain, Z-FR-AMC fluorescence, 0.01% Triton; Potency, µM, without a hit: max response, negative = inhibition, usual class: inhibitors; 200,000 tested, 0.43% active;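 further: plate controls were neutral wells for no effect and buffer without enzyme for full effect; nearly all actives have a fitted effect of over 40% in size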
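Detergent-containing arm of a paired screen for aggregation-based inhibition: 0.01% Triton X-100 present. Cruzain at 1.5 nM cleaved 2 uM Z-FR-AMC at pH 5.5 with 5 mM DTT; AMC fluorescence gain over 60 s measured activity.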
Numbers without * were called inactive; ? = inconclusive; ! = not active in a repeat. Hits are enriched below; roughly 2.4% of the tested compounds scored in any of these assays. The call rests on the fitted dose curve; in most records, active means well fitted curve in the direction sought with a large enough effect; inconclusive means small, poorly fitted or top-dose-only effect, or another doubt; inactive means no such curve, though single readings can be large; an effect the other way counts as inactive or inconclusive. Potency means the concentration at half of the fitted maximal effect.

SMILES | Cruzain noTriton | Cruzain inh Det
CC(=O)Nc1nc2ccccc2n1CCOc1ccccc1 | -6.8% | -0.1%
O=C1c2cccc3cccc(c23)C(=O)N1CCN1CCN(C(=S)Nc2ccc(Cl)cc2)CC1 | ? | 0.5%
CCOC(=O)Cc1csc(NC(=O)COc2ccc(OC)cc2)n1 | -5.6% | 2.2%
Cc1ccc(-c2nc3ccccc3[nH]2)cc1NC(=O)c1ccc2c(c1)OCO2 | ? | -2.0%
CC(=O)c1ccc(NC(=O)c2cc3sccc3n2Cc2ccc(Cl)cc2)cc1 | ? | -3.7%
O=C(Nc1ccccc1N1CCCCC1)c1ccccc1F | 10.9% | -13.3%
CCCN1CCN(CCCNC(=O)Cn2nc(C)n3c(cc4c(OC)cccc43)c2=O)CC1 | -10.6% | 2.6%
FC(F)Oc1ccccc1NC(=S)NCc1ccco1 | 0.6% | 0.7%
O=C(CCc1ccccc1)Nc1ccc(N2CCCCC2)cc1 | 12.4% | -2.5%
CCCNC(=O)c1cc(-c2ccco2)on1 | -15.3% | -2.6%
C[C@@H]1O[C@@H](O)[C@@H](O)[C@H](O)[C@H]1O | 4.0% | -1.0%
Cc1ccc(C(=O)C(C(=O)/C=C/c2ccccc2)=C2SCCCS2)cc1 | 25.1µM* | -7.5%
COc1cc(OC)c(NC(=O)CSc2nc3ccncc3[nH]2)cc1Cl | -7.4% | -29.6%
COc1ccc(CCNC(=O)C2CC(c3c(Cl)cccc3Cl)=NO2)cc1 (stereo not given) | -0.1% | -3.4%
O=C(/C=C\NCC(=O)c1ccccc1)c1ccc2ccccc2c1 | 31.6µM* | -26.0%
COc1ccc(C2CC(c3ccccc3)=NN2C(=O)COC(=O)c2cccc(S(=O)(=O)N(C)C)c2)cc1 (stereo not given) | ? | 3.6%
O=C(Nc1ccc(/C=C/c2nc3ccccc3o2)cc1)c1cccc(C(F)(F)F)c1 | 7.94µM* | -5.5%
O=C(COc1ccc(/C=N/NC(=O)c2cc3ccccc3o2)cc1Br)Nc1ccccc1 | 10µM* | 25.1µM*
O=S(=O)(c1ccc(NC(=S)Nc2ccc(OC(F)F)cc2)cc1)N1CCOCC1 | 9.0% | -6.4%
CC(C)CC(NC(=O)c1ccc(Cl)cc1)C(=O)OCC(=O)c1ccc2c(c1)NC(=O)CO2 (stereo not given) | 20µM* | -19.7%
Cc1cc(C(=O)Nc2c(C)n(C)n(-c3ccccc3)c2=O)c2ccccc2n1 | -1.7% | 4.8%
COC(=O)C1=C(C)N(CCc2ccccc2)C(=O)C1(NS(=O)(=O)c1ccc(NC(C)=O)cc1)C(F)(F)F (stereo not given) | ? | -3.9%
Cc1ccccc1C(=O)Nc1ccccc1C(=O)OCc1cc(=O)n2nc(C3CC3)sc2n1 | -14.3% | 3.3%
N#Cc1ccsc1NC(=O)CSc1ncnc2ccccc12 | 15.8µM* | -8.3%
O=C(Nc1nc(=O)c2ccccc2s1)c1ccc(Cl)cc1 | 10µM* | -1.7%
SMILES | Cruzain noTriton | Cruzain inh Det
COc1ccc(-c2nc(-c3ccccc3)c(-c3cc([N+](=O)[O-])ccc3C)[nH]2)cc1O | 6.8% | -4.3%
CCOC(=O)c1cccc(NC(=O)C2COc3ccc(OC)cc3C2)c1 (stereo not given) | 5.6% | -6.1%
CCc1nnc(NC(=O)CN2CCN(c3nc(-c4ccccc4)cs3)CC2)s1 | ? | -3.3%
CC[C@H]1C(c2cccc(Cl)c2)=NN(c2ccccc2)[C@@H]1CO | -11.2% | 1.4%
CCOc1cc(/C=N\Nc2ccc([N+](=O)[O-])cc2)ccc1OCC(=O)Nc1ccc(C)c(C)c1 | ? | 5.3%
COc1ncnc2sc(-c3ccccc3)cc12 | 12.1% | -5.4%
N#Cc1c(-n2cccc2/C=N/O)sc2c1CCCC2 | 1.6% | -1.0%
O=C(COC(=O)COc1ccc(Cl)cc1)NC1CCCCC1 | 2.4% | 0.4%
CCc1nnc(NC(=O)c2ccc(COc3ccccc3)o2)s1 | ? | 6.0%
O=C(CC1S/C(=N/N=C/c2cccs2)NC1=O)Nc1ccc(Cl)c(Cl)c1 (stereo not given) | 20µM* | -5.0%
O=C(O)CSC1=NCCN1 | 0.0% | 7.8%
Cc1ccc(CN2CCN(CC(=O)NCc3ccccc3Cl)C2=O)cc1 | -9.0% | -3.4%
COc1cc(/C=N/NC(=O)COc2ccc(C)cc2)ccc1OC(=O)c1cccs1 | ? | -5.3%
O=C(NC(=S)Nc1nc2c(s1)CSc1ccccc1-2)c1ccccc1 | 7.94µM* | -4.6%
FC(F)(F)c1ccc(C2[C@H]3CN(Cc4ccc(-c5ccccc5)cc4)[C@H](c4ccccc4)C34CC2(c2ccccc2)C4)cc1 (stereo not given in full) | 12.6µM* | 3.0%
CCOc1ccc(NC(C)=O)cc1N | -6.7% | 1.4%
O=c1cc(-c2cccs2)oc2ccc(Cl)cc12 | 0.2% | -2.6%
FC(F)(F)c1cc(-c2ccccc2)nc(NC2CCCC2)n1 | -5.7% | -0.6%
CC(C)(C)C1CCc2c(sc3nc(-c4cc5cc(Br)ccc5oc4=O)[nH]c(=O)c23)C1 (stereo not given) | 25.2% | -0.3%
Cc1c(C(=O)N/N=C/c2ccc(N(C)C)cc2)[nH]c2ccc(Cl)cc12 | 10µM* | -10.3%
O=C1N/C(=C/c2ccc(Br)cc2)C(O)=C1C=NCc1ccccc1 | 20µM* | -3.1%
CCOC(=O)c1c(NC(=O)Cn2cnc3sc(C)c(-c4ccccc4)c3c2=O)sc(C)c1C | 12.6µM* | -7.4%
CCN(CC)c1ccc(/C=c2\sc3nnc(-c4ccccc4Cl)n3c2=O)cc1 | 12.6µM* | 1.2%
Cc1ccc(NC(=O)COC(=O)c2csc3c2CCC(C)C3)cc1S(=O)(=O)N1CCCCC1 (stereo not given) | 25.1µM* | -4.3%
CCOc1ccc(-c2nn(-c3ccccc3)cc2/C=C2\SC(=S)N(C3CCS(=O)(=O)C3)C2=O)cc1 (stereo not given) | 7.94µM* | -11.6%
SMILES | Cruzain noTriton | Cruzain inh Det
CC(=O)NS(=O)(=O)c1ccc(NS(=O)(=O)c2ccc(F)cc2)cc1 | 11.5% | -1.2%
Cc1cc(/C=C2/C(=N)N3C(c4ccccc4)=CSC3=NC2=O)c(C)n1-c1ccccc1 | 3.98µM* | 0.6%
CC1CCc2cc(F)ccc2N1C(=O)CSc1nnc2c(n1)[nH]c1ccc(F)cc12 (stereo not given) | -6.5% | 11.1%
Cc1cccc(OCC(=O)NCc2ccncc2)c1C | -0.6% | -2.7%
S=C(NCC1CCCCC1)Nc1ccc(Oc2ccccc2)cc1 | 2.7% | -3.0%
O=C(Nc1cccc(Cl)c1N1CCCCC1)c1ccc2c(c1)OCCO2 | -11.9% | -5.2%
CCCOC(=O)c1c(NC(=O)C2c3ccccc3Oc3ccccc32)sc2c1CCC(C)C2 (stereo not given) | 20µM* | -2.2%
Cc1ccc(OCCN2C(=O)c3ccccc3C2=O)cc1 | ? | -1.1%
COc1ccc(C2CC(c3ccccc3)=NN2C(=O)COC(=O)c2cnc(Cl)c(Cl)c2)cc1 (stereo not given) | 5.01µM* | -3.3%
COc1cccc(NC(=O)NC2(C(F)(F)F)Oc3ccccc3O2)c1 | -27.6% | -4.5%
COC(=O)N/N=C/c1ccc(-c2cc(Cl)cc(Cl)c2)o1 | -12.0% | -8.4%
Fc1ccc(N2CCN(c3ncnc4onc(-c5ccc(Cl)cc5)c34)CC2)cc1 | 3.9% | -7.8%
Cc1ccc(NC(=O)C2CCCN(S(=O)(=O)c3cn(C(C)C)cn3)C2)c(C)c1 (stereo not given) | 3.7% | 0.2%
CC(=O)c1ccc(NC(=O)c2ccc(-c3nc(CSc4ccccc4)c(C)o3)cc2)cc1 | 10µM* | -2.4%

Assay outcomes as filed in PubChem BioAssay.
